# IL1B secr inh: qHTS for Inhibitors of Inflammasome Signaling: IL-1-beta AlphaLISA Primary Screen. THP-1 LPS/ATP IL-1B secretion, AlphaLISA, 16 h; hits give low values. AID 743279, 2014. activity change, % at 57.5 µM. 360,000 compounds, 4.7% hits; in the data active = activity change below about -50%; inconclusive = mostly about -30% to -49%
#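 THP-1 cells pretreated 1 hr with compounds (up to 57.5 uM final), then stimulated with LPS (250 ng/mL final) plus ATP (1.25 mM final); secreted IL-1B measured by AlphaLISA after 16 hr, decreased signal indicating inhibition.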
# TDP1 cell CPT: qHTS for Inhibitors of human tyrosyl-DNA phosphodiesterase 1 (TDP1): qHTS in cells in presence of CPT | 420,000 compounds, 12% hits | chicken DT40 Tdp1-/-;hTDP1 cells + 20 nM CPT, ATP luminescence, 48 h | Potency, µM (titrated, usually from 46.2 µM), without a hit: at the highest dose activity change, negative = growth inhibition, usual class: inhibitors; note: potency is the fitted concentration of half-maximal effect; nearly all actives have a fitted effect of over 55% in size
#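 Cell growth measured by CellTiter-Glo luminescence after a minimum 48 h, 37 C compound exposure with 20 nM CPT in Tdp1-knockout DT40 cells stably expressing hTDP1, seeded 400/well; qHTS titration format.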
# HT1080NT lethal: qHTS for induction of synthetic lethality in tumor cells producing 2HG: qHTS for the HT-1080-NT fibrosarcoma cell line. HT-1080-NT fibrosarcoma viability, CellTiter-Glo ATP luminescence, 48 h. Potency, µM (titrated, usually from 46.1 µM), inactives show at the highest dose activity, negative = less viability, actives largely listed as cytotoxic. 360,000 compounds, 1.6% hits;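 note: NT is the 2HG producing partner of a matched IDH1 knockdown line; potency is the fitted concentration of half-maximal effect; 0% = DMSO-treated cells and -100% = media-only wells without cells; nearly all actives have a fitted effect of over 55% in size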
#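 HT-1080-NT; 750 cells/well; 5% FBS RPMI; 48 h compound, 37 degrees C; CellTiter-Glo luminescence; curve fitting and curve-class assignment.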
# DT40 TDP1 no CPT: qHTS for Inhibitors of human tyrosyl-DNA phosphodiesterase 1 (TDP1): qHTS in cells in absence of CPT; DT40 Tdp1-/- hTDP1 cells, no CPT, ATP luminescence, 48 h; Potency, µM (top dose mostly 46.2 µM), for the others: at the top dose activity change, negative = growth inhibition, most hits filed as inhibitors; 420,000 compounds, 15% hits; note: potency is the fitted concentration of half-maximal effect; nearly all actives have a fitted effect of over 55% in size
#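 DT40 Tdp1-/-;hTDP1 cells, no CPT (DMSO vehicle only), 400 cells/well; compounds pin-transferred; ≥48 hr, 37 °C; CellTiter-Glo 30 min RT dark, luminescence read.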
# ALOX12 inh: Primary qHTS assay for inhibitors of human arachidonate 12S-lipoxygenase (ALOX12): Round 2 | 580,000 compounds, 1.1% hits | Potency, µM (highest dose often 108 µM), for inactives: at the top dose activity change, negative = inhibition, most hits filed as inhibitors | purified 12hLO, xylenol orange hydroperoxide absorbance | Polyunsaturated fatty acid lipoxygenase ALOX12 (Homo sapiens), P18054; note: potency is the fitted concentration of half-maximal effect
# Target sequence (P18054 whole entry, looked up): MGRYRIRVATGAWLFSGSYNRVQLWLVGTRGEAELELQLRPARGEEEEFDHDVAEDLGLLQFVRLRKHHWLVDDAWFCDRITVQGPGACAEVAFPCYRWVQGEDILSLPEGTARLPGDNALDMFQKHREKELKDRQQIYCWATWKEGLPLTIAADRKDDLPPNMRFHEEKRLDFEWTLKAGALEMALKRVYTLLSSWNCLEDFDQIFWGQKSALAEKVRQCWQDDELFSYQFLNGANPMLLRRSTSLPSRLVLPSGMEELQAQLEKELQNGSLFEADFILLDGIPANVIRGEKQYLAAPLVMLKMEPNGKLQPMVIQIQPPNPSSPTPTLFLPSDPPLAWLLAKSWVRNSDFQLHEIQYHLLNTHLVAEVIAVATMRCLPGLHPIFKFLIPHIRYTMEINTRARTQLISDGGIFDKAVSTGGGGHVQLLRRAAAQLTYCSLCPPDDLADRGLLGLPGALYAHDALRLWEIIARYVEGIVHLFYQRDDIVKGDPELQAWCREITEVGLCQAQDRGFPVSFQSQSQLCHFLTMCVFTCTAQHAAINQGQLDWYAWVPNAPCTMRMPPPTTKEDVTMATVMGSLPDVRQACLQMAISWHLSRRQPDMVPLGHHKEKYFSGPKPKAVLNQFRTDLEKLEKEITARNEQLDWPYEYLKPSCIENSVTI
#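 Hydroperoxide product was detected by ferrous iron/xylenol orange as the 573 to 405 nm absorbance ratio. Arachidonic acid at 40 uM (final) was turned over for 30 min at room temperature by 150 nM human 12hLO, pH 7.0 Hepes buffer, after 15 min compound preincubation.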
# HT1080 IDH1KD tx: qHTS for induction of synthetic lethality in tumor cells producing 2HG: qHTS for the HT-1080-IDH1KD cell line; HT-1080 IDH1 knockdown viability, ATP luminescence, 48 h; Potency, µM (doses to about 46.1 µM), for the others: at the highest dose activity, negative = toxicity, usual class: cytotoxic; 360,000 compounds, 2% hits;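 note: potency is the fitted concentration of half-maximal effect; 0% = DMSO wells and -100% = cell-free medium wells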
#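 Using the IDH1-knockdown HT-1080 line run in the same batch and compound series as the NT line, viability after 48 h at 37 °C was determined by CellTiter-Glo luminescence and expressed as % activity.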
# * hit, by the source's call; i = inactive; ? = inconclusive; . = no result shown; [ ] = dose if it differs, or a comment. This excerpt belongs to a sample that is enriched for hits. Unless noted, calls come from the whole dose curve; as a rule, active = well fitted curve in the direction sought with a large enough effect; inconclusive = small, poorly fitted or top-dose-only effect, or another doubt; inactive = no such curve, though single readings can be large; an effect the other way counts as inactive or inconclusive. Unless noted, % is set by controls: 0 for no effect and ±100 for the full control effect.
SMILES,IL1B secr inh,TDP1 cell CPT,HT1080NT lethal,DT40 TDP1 no CPT,ALOX12 inh,HT1080 IDH1KD tx
Cc1sc(NC(=O)CN2CCCC2)nc1-c1ccc2c(c1)CCN2C(=O)c1cccc(F)c1,-66.3*,?,-28.7%,16.4µM*,4.0%,?
COc1ccccc1N1CCN(C(=O)CSc2nc3ccccc3nc2Cc2ccc(C)cc2)CC1,.,16.4µM*,.,?,-21.0%,.
O=C(COC(=O)c1ccc(S(=O)(=O)C(F)F)cc1)c1ccc(F)cc1,.,.,.,.,2.1%,.
CCc1noc(CN2CCC(NC(=O)c3cnn(C)c3)CC2)n1,.,.,.,.,0.5%,.
CN(C)c1ccc(/C=C/c2cccc3ccccc23)cc1,.,-18.2%,.,?,.,.
CCC(=O)Nc1nnc(SCC(=O)NCC2CCCO2)s1 (stereo unspecified),-5.9,-15.3%,?,0.291µM*,i,?
O=C(Nc1ccc(Br)cc1)c1cccc(N2C(=O)C3C4CCC(C4)C3C2=O)c1 (stereo unspecified),?,?,-11.7%,29.1µM*,-20.4%,-14.4%
O=C(NCCc1ccc(Cl)cc1)C(=O)NCC(c1ccco1)S(=O)(=O)c1ccc(Cl)cc1 (stereo unspecified),.,16.4µM*,.,13µM*,-5.5%,.
O=C(Nc1cc2c(cc1C(O)c1ccccc1)OCCO2)c1cccc(Br)c1 (stereo unspecified),.,.,.,.,-41.9%,.
O=C(/C(Cl)=C/N1CCN(C(c2ccccc2)c2ccccc2)CC1)C(F)(F)F,.,.,.,.,62.7%,.
FC(F)(F)c1cccc(NC(=S)N(CCCN2CCCC2)Cc2cccn2Cc2ccc(Cl)cc2)c1,-89.4*,?,?,16.4µM*,?,23.1µM*
O=C1CC(N(CCc2ccccc2)C(=S)Nc2cc(Cl)ccc2Cl)C(=O)N1c1c(Cl)cccc1Cl (stereo unspecified),-6.1,16.4µM*,-22.4%,10.3µM*,?,-13.3%
COc1ccc(/C=C2\C(=O)c3ccccc3OC2c2ccccc2)cc1 (stereo unspecified),16.7,?,?,?,4.5%,?
Cc1cccc(CN2CCc3ncc(C(=O)NCc4ccccc4)n3CC2)c1,.,.,.,.,49.2%[176 µM],.
O=C(c1cccc(S(=O)(=O)N2CCN(c3ccc(F)cc3)CC2)c1)N1CCCC1,-8.5,?,-4.9%,?,11.4%,-9.0%
C[C@H](NC(=O)c1ccccc1)C(=O)N1CCN(Cc2ccc3c(c2)OCO3)CC1,0.0,-19.8%,14.3%,-16.8%,6.3%,11.3%
Cc1cccc(NC(=O)C2Cn3cccc3C(=O)N2)c1 (stereo unspecified),.,.,.,.,-0.5%,.
O=S(=O)(c1ccc2c(c1)OCCO2)N1CCN(c2ncnc3sccc23)CC1,-24.8,5.17µM*,-23.6%,2.31µM*,13.2%,?
O=[N+]([O-])c1ccc(C(O)CN=Cc2ccc(O)cc2O)cc1 (stereo unspecified),0.0,23.1µM*,11.6µM*,?,?,8.2µM*
CN(C)c1ccc(/C=C/c2ccc3ccccc3[n+]2[O-])cc1,.,20µM*,.,12.6µM*,.,.
COc1ccc(-c2ccc3c(c2)C(=O)N2CCN(C(=O)COc4ccccc4)C[C@@H]2C(=O)N3)cc1,.,.,.,.,9.2%,.
